Measured values taken from PubChem BioAssay AID493201 (National Center for Advancing Translational Sciences (NCATS), 2011).
Inconclusive results are not listed. Values without a mark were called inactive. Activity calls are given as the source filed them. The call rests on the fitted dose curve; in most records, active means well fitted activation curve with a large enough effect; inconclusive means small, poorly fitted or top-dose-only effect; inactive means no such curve, though single readings can be large or run the other way.

Test: qHTS Assay for Identifying a Potential Treatment of Ataxia-Telangiectasia: Secondary assay (no NCS) hit validation;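 further: phosphorylated KAP1 signal as a proxy for ATM-like kinase activity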; on activation: 0% is about no effect
Conditions: A-T patient fibroblasts, AlphaLISA, no DNA damage added, 90 min; series mostly up to 76.9 µM; activation: at the top concentration
How it was run: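 hTERT-immortalized A-T patient fibroblasts (F2112), 500 cells/well, exposed to compounds at up to 76.7 uM final without NCS at 37C. KAP-1 phosphorylation measured by AlphaLISA after lysis and 6 h detection at 25C.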
Potency means the concentration at half of the fitted maximal effect.

Row | Compound | activation | Potency
1 | CCOc1ccc(C(=O)NC(=S)Nc2cccnc2)cc1[N+](=O)[O-] | 11.9% | 
2 | O=C(C[n+]1cccc2ccccc21)c1ccc(NC(=O)c2ccccc2)cc1 | -0.848% | 
3 | Cc1nnc(SCC(=O)NC(=O)Nc2ccc3c(c2)OCCO3)n1N | 10.2% | 
4 | Clc1cccc(Cl)c1CSc1nnc(-c2ccncc2)s1 |  | 41.2 µM (active)
5 | CC(C)(CO)NC(=O)c1ccc2c(c1)C(=O)c1ccccc1-2 | 0% | 
6 | COc1ccc(NC(=O)C2CC2)cc1OC1CCCC1 | -2.15% | 
7 | COc1ccc(NCc2cc(=O)oc3cc(NC(C)=O)ccc23)cc1 | 7.53% | 
8 | O=C(O)c1nccnc1C(=O)Nc1ccccc1-c1ccccc1 | 26.1% | 
9 | Cc1ccc(NC(=O)CSc2nnc([C@H](C)NC(=O)OC(C)(C)C)o2)c(C)c1 | 28.8% | 
10 | O=C(/C(=C/c1ccc(Cl)cc1)c1nc2ccccc2[nH]1)c1cccs1 | -1.08% | 
11 | O=C(NCc1ccccc1)c1cccnc1Sc1ccccc1 | 0.87% | 
12 | CCN1C/C(=C/c2sccc2C)c2nc3ccccc3c(C(=O)O)c2C1 |  | 16.4 µM (active)
13 | COc1ccc(C(=O)CSc2nc3ncccc3[nH]2)cc1OC | -4.24% | 
14 | COc1cccc(OCCc2c(C)n[nH]c2C)c1 | -8.6% | 
15 | COc1cc(/C=C2\SC(=S)N(C(C(=O)O)c3ccccc3)C2=O)ccc1O (centres undefined) | 3.23% | 
16 | O=C(N/N=C/c1cccc2ccccc12)c1cccnc1 | 0% | 
17 | CCOC(=O)Cc1csc(NC(=O)CSc2nnc(C(C)C)n2C)n1 | 0% | 

Row | Compound | activation | Potency
18 | Nc1nc2ccccc2cc1-c1cccs1 | -2.15% | 
19 | S=c1[nH]nc(C2CCCCC2)n1/N=C/c1ccc(Br)cc1 | 20.9% | 
20 | c1ccc(CSc2nnc(-c3ccco3)n2Cc2ccco2)cc1 | -5.38% | 
21 | C=CCSc1nc2ccccc2n1C(=O)/C=C/c1cc(OC)c(OC)c(OC)c1 | -3.48% | 
22 | OC(CN1CCCCC1)Cn1c2ccc(Cl)cc2c2cc(Cl)ccc21 (centres undefined) | 1.08% | 
23 | CC(=O)c1ccc([N+](=O)[O-])c(CS(=O)(=O)c2ccc(Cl)cc2)c1 | 0% | 
24 | CCOc1cccc(-c2nnc(SCC(=O)Nc3cc(C)ccc3OC)n2N)c1 | 8.6% | 
25 | COC(=O)c1cccc2c1-c1ccccc1/C2=N\NC(N)=O | 15.1% | 
26 | O=C1CN(C(=O)NCC(=O)N[C@H](C(=O)O)c2ccccc2)c2ccccc2N1 | -0.87% | 
27 | Fc1ccc(C2=NOC(c3nnc(-c4ccccc4)o3)C2)cc1 (centres undefined) | 5.93% | 
28 | c1ccc2c(c1)nc(Nc1ccc(N3CCCCC3)cc1)c1nncn12 | 7.63% | 
29 | CCOC(=O)c1[nH]c(COC(=O)c2ccccc2NC(=O)c2ccco2)c(C(=O)OCC)c1C | -1.08% | 
30 | O=C(Nc1cc(S(=O)(=O)N2CCOCC2)ccc1Cl)c1cc(=O)c2ccccc2o1 | -5.22% | 
31 | N#C/C(=C/c1ccc(F)cc1)C(N)=S | -3.23% | 
32 | O=C(c1ccc(F)cc1)N1CCC(c2ccccc2)C1 (centres undefined) | -9.68% | 
33 | CC(=O)/C(N=Nc1nc2c([nH]1)c(=O)n(C)c(=O)n2C)=C(\C)O | 0% | 
34 | CN(CCc1ccccn1)C(=O)c1cc(COc2ccc(F)cc2F)on1 | -8.7% | 
